LmPK inhibitor – LmPK (Leishmania mexicana) enzyme inhibition; purified LmPK, Kinase-Glo ATP luminescence, 1 h; actives 0.37% (n = 290,000); Q27686; AID 1721; Potency, µM (highest dose often 57.5 µM), for inactives: top-dose activity change, negative = inhibition, most hits filed as inhibitors; further: on the % scale 0 is the no-effect control and ±100 the full control effect
Target sequence (Q27686 whole entry, looked up): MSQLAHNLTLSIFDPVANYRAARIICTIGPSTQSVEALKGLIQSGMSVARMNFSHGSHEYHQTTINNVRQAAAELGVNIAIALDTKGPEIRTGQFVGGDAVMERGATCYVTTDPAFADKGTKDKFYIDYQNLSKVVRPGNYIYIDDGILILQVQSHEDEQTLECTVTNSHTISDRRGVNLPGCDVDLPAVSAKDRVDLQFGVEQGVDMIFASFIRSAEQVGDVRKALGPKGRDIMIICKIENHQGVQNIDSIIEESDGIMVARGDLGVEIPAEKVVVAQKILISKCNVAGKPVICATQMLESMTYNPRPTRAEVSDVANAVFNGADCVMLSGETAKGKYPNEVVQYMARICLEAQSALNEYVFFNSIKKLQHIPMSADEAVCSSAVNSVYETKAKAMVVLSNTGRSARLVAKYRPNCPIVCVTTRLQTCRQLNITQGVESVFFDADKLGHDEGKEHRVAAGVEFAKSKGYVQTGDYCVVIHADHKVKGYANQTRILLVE
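ATP generated from ADP (0.1 mM) and PEP (0.5 mM) by 0.1 nM LmPK over 1 h at room temperature (pH 7.2 imidazole buffer) was detected by coupled luciferase luminescence. Values were normalized to uninhibited and no-enzyme wells.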
AMA1-RON2 inh – AMA1-RON2 (P. falciparum) interaction inhibition. AlphaScreen AMA1-biotinylated RON2 peptide binding. Potency, µM (doses to about 58.2 µM), inactives show top-dose activity change, negative = inhibition, most hits filed as inhibitors. actives 0.2% (n = 360,000);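 further: 0% = vehicle wells and -100% = peptide control; nearly all actives have a fitted effect of over 45% in size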
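AMA1 (3D7) with his tag at 25 nM final met compounds first, then biotinylated RON2 peptide at 25 nM; detection used donor plus acceptor beads, 10 µg/mL apiece, read by AlphaScreen after 30 min at room temperature.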
TbPYK inhibitor – inhibitors of Trypanosoma brucei pyruvate kinase; TbPYK enzyme, Kinase-Glo Plus ATP luminescence, 45 min; Q57TT1; actives 0.12% (n = 410,000); Potency, µM (highest dose often 76.8 µM), without a hit: at the highest dose activity, negative = inhibition, most hits filed as inhibitors; further: on the % scale 0 is the no-effect control and ±100 the full control effect; nearly all actives have a fitted effect of over 50% in size
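Enzyme and substrate buffer are dispensed first and compound is pin-transferred. ADP at 130 uM final then starts the reaction, which runs 45 min at room temperature. Detection reagent is added for 10 min before luminescence is imaged.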
SARS PLP yeast – inhibitors of SARS-CoV papain-like protease in yeast; S. cerevisiae expressing SARS-CoV PLpro, growth rescue; Potency, µM (top dose mostly 32.9 µM), without a hit: at the top dose activity, positive = growth rescue, usual class: activators; actives 0.19% (n = 330,000); AID 485353; calls by dose curve; further: 0% is about no effect; nearly all actives have a fitted effect of over 55% in size
RE007 growth inh – less growth of the S. pombe RE007 Vpr strain. actives 0.21% (n = 360,000). S. pombe RE007 Vpr strain, BacTiter-Glo ATP luminescence, 24 h. Potency, µM (titrated, usually from 92.2 µM), for inactives: at the highest dose activity change, negative = less growth, usual class: inhibitors; active means well fitted falling curve with a large enough effect; inconclusive means small, poorly fitted or top-dose-only effect; inactive means no such curve, though single readings can be large or run the other way; further: on the % scale 0 is the no-effect control and ±100 the full control effect; nearly all actives have a fitted effect of over 50% in size
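Fission yeast strain RE007, carrying one chromosomally integrated HIV-1 vpr copy, was seeded at OD 0.01 in PMG+AL medium with 23 nL pinned compound. After 24 h at 30 °C and 99% humidity, viability was read by BacTiter-Glo luminescence.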
The depositor's hits bear a star; ? = inconclusive; · = no result given; [ ] = remark or other dose. A selection: hits, their analogues and other compounds. The true share with any hit is near 0.81%. Unless noted, the call rests on the fitted dose curve; in most records, active means well fitted curve in the direction sought with a large enough effect; inconclusive means small, poorly fitted or top-dose-only effect, or another doubt; inactive means no such curve, though single readings can be large; an effect the other way counts as inactive or inconclusive. Potency means the concentration at half of the fitted maximal effect.

SMILES	LmPK inhibitor	AMA1-RON2 inh	TbPYK inhibitor	SARS PLP yeast	RE007 growth inh
Cc1cc(-n2c(=O)[nH]c(=O)n(C)c2=O)ccc1Oc1ccc(S(=O)(=O)C(F)(F)F)cc1	·	·	-8%	·	·
CCN(CC)CCOC(=O)[C@@H](Cc1cccc2ccccc12)C[C@@H]1CCCO1	·	·	2%[33.2 µM]	·	·
CCOc1ccc(-c2c(C)nn3c(-c4ccccc4)c(C(=O)NCCOC)cnc23)cc1OCC	·	·	-1%	·	·
O=C(Nc1ccc(S(=O)(=O)N2CCCCC2c2cccnc2)cc1)c1ccc(F)cc1 (configuration not stated)	·	·	3%	·	·
CC(C)(C)c1ccc(C(=O)NC(=S)NCC2CCCO2)cc1 (configuration not stated)	0%	11%	-4%	13µM*	1%
CCn1c2ccccc2c2cc(CN3CCN(Cc4cc(OC)c(O)c(OC)c4)CC3)ccc21	·	·	5%	·	·
S=C(NCC1CCCO1)N1CCN(c2ccccc2)CC1 (configuration not stated)	-10%	2%	2%	-4%	5%
O=c1c2ccccc2sn1-c1cc(S(=O)(=O)N2CCOCC2)ccc1N1CCOCC1	-5%	16%	4.5µM*	8%	1%
COc1ccc2c(CN3CCN(Cc4ccccc4)CC3)cc(=O)oc2c1	·	-6%	-1%	·	-15%
O=C1NC[C@H](Cc2ccc(O)cc2)N(C[C@H]2CCCN2C[C@H](Cc2ccc(O)cc2)N2C[C@H](Cc3ccc(O)cc3)N(CCc3ccccc3)C(=O)C2=O)C1=O	·	32µM*	17%	·	-7%
O=C(O)CCSc1ccccn1	0%	0%	-15%	1%	-17%
CO[C@H](C(=O)[C@@H](O)[C@@H](C)O)C1Cc2cc3cc(O[C@H]4C[C@@H](O[C@H]5C[C@@H](O)[C@H](O)[C@@H](C)O5)[C@@H](O)[C@@H](C)O4)c(C)c(O)c3c(O)c2C(=O)[C@H]1O[C@H]1C[C@@H](O[C@H]2C[C@@H](O[C@H]3C[C@](C)(O)[C@H](O)[C@@H](C)O3)[C@H](O)[C@@H](C)O2)[C@H](O)[C@@H](C)O1 (some centres not stated)	·	·	2%	·	·
COc1ccc(OC)c(CNc2ccc([N+](=O)[O-])cc2C)c1	14%	13µM*	-7%	-9%	31%
O=c1cc(-c2ccccc2F)oc2ccccc12	1%	17%	2%	-29%	63µM*
CCN(CCCl)c1cc(CN(C)C)cc(NC(=O)c2ccc(C(=O)Nc3cc(CN(C)C)cc(N(CC)CCCl)c3)cc2)c1	·	25µM*	-2%	·	23%
OCCCc1n[nH]c(=S)n1-c1ccccc1	5%	-3%	-2%	-1%	-17%
COC(=O)c1ccc(N2C(=O)CC(N(C)Cc3ccccc3)C2=O)cc1 (configuration not stated)	0%	-4%	-5%	-13%	6.3µM*
Cn1cnc(S(=O)(=O)N2CCCC(C(=O)NCc3ccc(F)cc3)C2)c1 (configuration not stated)	·	·	2%	·	·
CC(c1ccc(F)cc1)n1c(-c2cccs2)n[nH]c1=S (configuration not stated)	?	54%	7.1µM*	0%	-3%
COc1ccccc1NC(=O)CSc1nnc(NC(=O)Nc2ccc(C)cc2)s1	·	·	-8%	·	·
Cc1c(Cl)c(-c2n[nH]c(=S)n2-c2ccc(F)cc2)nn1C	?	73%	4µM*	3%	1%
Cc1ccsc1/C=N/n1c(-c2ccccc2)n[nH]c1=S	-11%	56%	-23%	-15%	7%
O=c1[nH][nH]c(=S)n1C1CCCCC1	?	-9%	2.5µM*	1%	-1%
Cc1ccc(-c2nc3ccccc3n2C)o1	14µM*	-5%	?	-29%	40µM*
Cc1ccc(-n2sc3ccccc3c2=O)cc1	20µM*	19%	7.9µM*	-86%	6.3µM*
SMILES	LmPK inhibitor	AMA1-RON2 inh	TbPYK inhibitor	SARS PLP yeast	RE007 growth inh
O=C1C(=Cc2ccccc2[N+](=O)[O-])Cc2ccccc21	·	-7%	-5%	·	2.5µM*
Cc1ccc(/C=C2\Sc3ccccc3C2=O)s1	11µM*	?	-3%	2%	-14%
CC(=NNC(=S)N1CCN(C2CCCCCC2)CC1)c1ccccn1	·	14µM*	?	·	2%
CN(C)c1ccc(-n2cccc2/C=C/[N+](=O)[O-])cc1	2%	7.1µM*	3%	-15%	?
Nc1ccccc1C(=O)OCC(=O)c1ccc2c(c1)OCCO2	14µM*	8%	-19%	5%	-15%
CCOc1ccc(S(=O)(=O)NCC(c2ccco2)S(=O)(=O)c2ccc(C)cc2)cc1 (configuration not stated)	·	·	1%	·	·
C=CCNc1nc(NCc2ccc(N(C)C)cc2)c2sc(-c3ccccc3)cc2n1	·	2.8µM*	3%	·	-16%
C=Cc1ccc(S(=O)(=O)O)cc1	·	·	-6%	·	·
COc1ccc(C2COc3cc(O)ccc3C2)c(OC)c1O (configuration not stated)	·	?	-15%	·	6%
COc1ccc(-n2c(Cn3nc(C(F)(F)F)cc3C)n[nH]c2=S)cc1	-9%	77%	3.2µM*	1%	6%
CCCCN=Cc1c(C)[nH]n(-c2ccccc2)c1=S	?	30%	7.9µM*	5%	1%
CC1(C)CC(=O)C(C=Nc2ccccc2)=C(O)C1	-4%	12%	-10%	8%	20µM*
CN(C)c1ccc(C=C2C(=O)NC(=S)NC2=O)cc1	·	-9%	32µM*	·	33%
c1cc2c(cc1C1=NNC(=NC3CC3)SC1)OCCO2	11µM*	76%	?	-18%	?
COC(=O)c1c(C)c2c(C)cc3ccccn3c-2c1C(=O)OC	0%	-25%	-3%	6%	-1%
O=C1c2ccccc2C(=O)c2c(Nc3ccc(CCO)cc3)ccc(O)c21	?	8.9µM*	-14%	0%	·
Fc1ccc(-c2cn3ccccc3n2)cc1	-23%	0%	-18%	-13%	-22%
COc1ccc(N2CCN(C(CNC(=O)C(=O)NCCc3ccccc3)c3cccnc3)CC2)cc1 (configuration not stated)	·	·	-3%	·	·
Cc1ccc(-n2c(Cn3nc(C(F)(F)F)cc3C)n[nH]c2=S)cc1	-21%	35%	10µM*	-5%	5%
Fc1ccc(-n2c(-c3ccco3)n[nH]c2=S)cc1	?	47%	8.9µM*	0%	12%
O=C(c1ccccc1)C1CC1c1ccccc1 (configuration not stated)	·	22%	3%	·	18µM*
NS(=O)(=O)c1ccc(CCNC(=O)CSc2ccccc2)cc1	-4%	-4%	6%	-4%	11%
C=CCN(C)CC/C=C1\c2ccccc2CSc2ccccc21	4%	14µM*	-4%	-20%	4%
O=C(O)CCC(=O)c1ccc2c(c1)OCCO2	-3%	6%	4%	-8%	-7%
